Drawing on publication PMC7862700, “An all-to-all approach to the identification of sequence-specific readers for epigenetic DNA modifications on cytosine”, this text covers binding signal for one sequence.

What all share (experiment): DAPPL (digital affinity profiling via proximity ligation, sequencing); 10 mM Tris-HCl pH 7.5, 50 mM NaCl, 1 mM DTT, 4% glycerol, room temperature, 30 min; GST-TFs on glutathione beads, 16-mer random dsDNA library, 0.1% formaldehyde crosslink after washing; high values mean tight binding
The target of one assay is T1, FEV (Homo sapiens, UniProt Q99581 1-238).
T1 sequence: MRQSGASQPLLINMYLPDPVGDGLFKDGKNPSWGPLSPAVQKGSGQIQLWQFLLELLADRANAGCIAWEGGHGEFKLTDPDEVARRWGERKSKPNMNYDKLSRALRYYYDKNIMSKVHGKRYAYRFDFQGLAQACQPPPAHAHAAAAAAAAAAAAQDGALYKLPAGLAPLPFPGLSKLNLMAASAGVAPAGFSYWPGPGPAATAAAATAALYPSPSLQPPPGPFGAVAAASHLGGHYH
The settings on record: protein: recombinant; tags: N-terminal GST; dsDNA, one strand shown. The method in brief: (§1)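 Binding signal is given per hexamer as its read frequency for a factor divided by its frequency in the tag-only sample. GST-fused human transcription factors were expressed in yeast, captured on glutathione beads, barcoded with DNA and pooled with that sample, then incubated with 200 nmole of a 16-mer random double-stranded DNA library in Tris/NaCl/DTT/glycerol buffer for 30 min at room temperature. The pools were then washed, crosslinked, proximity-ligated, amplified by PCR and sequenced on an Illumina NextSeq500.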

The target of a further assay is ETV5 (Homo sapiens, UniProt P41161 1-510). The settings on record: protein: recombinant; tags: N-terminal GST; dsDNA, one strand shown. The method, boiled down:
as §1

The next assay concerns the target HSF1 (Homo sapiens, UniProt Q00613 1-529). The settings on record: protein: recombinant; tags: N-terminal GST; chain copies: 3; dsDNA, one strand shown. The method, boiled down:
as §1

Another assay has as its target T2, SPIC (Homo sapiens, UniProt Q8N5J4 1-248).
T2 sequence: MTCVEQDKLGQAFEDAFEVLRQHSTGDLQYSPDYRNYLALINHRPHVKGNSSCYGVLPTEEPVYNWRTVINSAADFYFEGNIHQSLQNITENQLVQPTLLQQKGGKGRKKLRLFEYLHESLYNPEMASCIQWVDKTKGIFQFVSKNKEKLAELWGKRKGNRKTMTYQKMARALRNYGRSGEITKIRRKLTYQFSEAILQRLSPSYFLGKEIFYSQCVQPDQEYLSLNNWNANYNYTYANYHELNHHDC
The settings on record: protein: recombinant; tags: N-terminal GST; dsDNA, one strand shown. The method in brief: as §1

The target in a further assay is ELF4 (Homo sapiens, UniProt Q99607 1-663). The settings on record: protein: recombinant; tags: N-terminal GST; dsDNA, one strand shown. The method, boiled down:
as §1

Another assay deals with T3, ELK4 (Homo sapiens, UniProt P28324-2 1-405).
T3 sequence: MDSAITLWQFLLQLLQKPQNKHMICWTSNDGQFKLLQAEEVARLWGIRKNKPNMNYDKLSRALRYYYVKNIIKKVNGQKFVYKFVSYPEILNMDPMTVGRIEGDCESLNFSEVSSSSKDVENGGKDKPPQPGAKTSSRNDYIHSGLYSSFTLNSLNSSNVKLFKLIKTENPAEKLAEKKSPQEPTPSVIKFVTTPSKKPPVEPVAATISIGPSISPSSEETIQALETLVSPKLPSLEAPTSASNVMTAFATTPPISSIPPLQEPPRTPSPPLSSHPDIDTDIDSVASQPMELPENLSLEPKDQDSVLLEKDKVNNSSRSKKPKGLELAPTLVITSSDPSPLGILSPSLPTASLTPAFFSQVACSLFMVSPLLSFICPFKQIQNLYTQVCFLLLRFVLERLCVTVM
The settings on record: protein: recombinant; tags: N-terminal GST; dsDNA, one strand shown. The method in brief:
as §1

Another assay concerns the target T4, ETV2 (Homo sapiens, UniProt O00321 1-342).
T4 sequence: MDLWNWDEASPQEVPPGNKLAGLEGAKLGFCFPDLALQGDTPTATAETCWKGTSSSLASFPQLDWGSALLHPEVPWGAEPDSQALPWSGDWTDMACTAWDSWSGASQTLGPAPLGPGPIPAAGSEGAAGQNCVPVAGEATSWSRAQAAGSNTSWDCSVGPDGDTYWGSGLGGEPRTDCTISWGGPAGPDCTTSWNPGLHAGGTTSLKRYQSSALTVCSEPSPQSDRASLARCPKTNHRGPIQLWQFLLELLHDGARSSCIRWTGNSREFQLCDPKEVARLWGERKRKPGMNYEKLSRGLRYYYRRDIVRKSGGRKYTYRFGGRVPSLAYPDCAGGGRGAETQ
The settings on record: protein: recombinant; tags: N-terminal GST; dsDNA, one strand shown. The method, boiled down: as §1

The next assay addresses T5, ELF3 (Homo sapiens, UniProt P78545 1-371).
T5 sequence: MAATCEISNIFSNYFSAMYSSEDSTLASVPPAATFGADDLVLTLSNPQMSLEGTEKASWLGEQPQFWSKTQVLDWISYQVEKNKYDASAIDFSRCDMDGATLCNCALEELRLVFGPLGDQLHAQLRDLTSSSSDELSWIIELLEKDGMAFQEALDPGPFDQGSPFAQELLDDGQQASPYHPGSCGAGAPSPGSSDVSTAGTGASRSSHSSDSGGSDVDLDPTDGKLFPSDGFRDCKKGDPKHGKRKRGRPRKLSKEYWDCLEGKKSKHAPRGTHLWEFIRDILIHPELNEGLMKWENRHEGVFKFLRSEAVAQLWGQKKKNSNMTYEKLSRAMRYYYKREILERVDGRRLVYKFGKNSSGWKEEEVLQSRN
The settings on record: protein: recombinant; tags: N-terminal GST; dsDNA, one strand shown. The method in brief: as §1

A further assay concerns the target CRX (Homo sapiens, UniProt O43186 1-299). The settings on record: protein: recombinant; tags: N-terminal GST; dsDNA, one strand shown. The method, boiled down:
as §1

The target in a further assay is ETV1 (Homo sapiens, UniProt P50549 1-477). The settings on record: protein: recombinant; tags: N-terminal GST; dsDNA, one strand shown. The method, boiled down: as §1
The target in the next assay is T6, ERF (Homo sapiens, UniProt P50548 1-548).
T6 sequence: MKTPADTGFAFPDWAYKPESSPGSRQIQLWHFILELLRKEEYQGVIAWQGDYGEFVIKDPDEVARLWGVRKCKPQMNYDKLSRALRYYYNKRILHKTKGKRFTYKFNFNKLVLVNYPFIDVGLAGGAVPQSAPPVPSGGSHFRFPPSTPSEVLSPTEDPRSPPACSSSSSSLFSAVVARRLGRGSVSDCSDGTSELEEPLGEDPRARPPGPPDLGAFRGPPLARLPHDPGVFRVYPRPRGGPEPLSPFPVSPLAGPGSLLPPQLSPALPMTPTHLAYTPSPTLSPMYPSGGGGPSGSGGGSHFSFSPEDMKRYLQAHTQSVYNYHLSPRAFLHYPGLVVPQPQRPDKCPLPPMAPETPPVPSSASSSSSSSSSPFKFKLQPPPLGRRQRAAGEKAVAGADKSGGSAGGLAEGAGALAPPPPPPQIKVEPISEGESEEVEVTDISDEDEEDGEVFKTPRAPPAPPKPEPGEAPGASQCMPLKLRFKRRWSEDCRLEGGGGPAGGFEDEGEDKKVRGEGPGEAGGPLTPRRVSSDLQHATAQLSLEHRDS
The settings on record: protein: recombinant; tags: N-terminal GST; dsDNA, one strand shown. The method, boiled down:
as §1

A further assay has as its target T7, ETV3L (Homo sapiens, UniProt Q6ZN32 1-361).
T7 sequence: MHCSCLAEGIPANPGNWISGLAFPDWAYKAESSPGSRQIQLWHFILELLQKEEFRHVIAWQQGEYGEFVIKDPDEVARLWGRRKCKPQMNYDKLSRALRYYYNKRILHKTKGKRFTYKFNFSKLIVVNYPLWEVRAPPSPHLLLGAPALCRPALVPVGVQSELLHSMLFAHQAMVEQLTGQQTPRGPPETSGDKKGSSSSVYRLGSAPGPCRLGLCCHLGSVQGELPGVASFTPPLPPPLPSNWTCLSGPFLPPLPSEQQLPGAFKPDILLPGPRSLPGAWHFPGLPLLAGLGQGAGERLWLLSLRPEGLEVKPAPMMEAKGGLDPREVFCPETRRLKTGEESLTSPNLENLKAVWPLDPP
The settings on record: protein: recombinant; tags: N-terminal GST; dsDNA, one strand shown. The method in brief:
as §1

Another assay addresses T8, ETS2 (Homo sapiens, UniProt P15036 1-469).
T8 sequence: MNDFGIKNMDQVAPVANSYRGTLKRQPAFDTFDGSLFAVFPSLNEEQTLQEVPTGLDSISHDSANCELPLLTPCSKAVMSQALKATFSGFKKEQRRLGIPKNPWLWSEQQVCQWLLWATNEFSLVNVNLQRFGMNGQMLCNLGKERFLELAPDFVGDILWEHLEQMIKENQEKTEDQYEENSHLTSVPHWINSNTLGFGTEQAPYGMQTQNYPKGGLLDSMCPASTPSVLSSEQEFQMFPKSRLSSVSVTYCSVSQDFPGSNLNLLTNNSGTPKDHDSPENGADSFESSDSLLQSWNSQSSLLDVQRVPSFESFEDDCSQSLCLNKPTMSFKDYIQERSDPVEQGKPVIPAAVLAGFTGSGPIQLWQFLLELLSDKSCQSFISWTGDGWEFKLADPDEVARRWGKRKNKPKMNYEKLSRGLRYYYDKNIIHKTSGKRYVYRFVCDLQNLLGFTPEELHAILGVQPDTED
The settings on record: protein: recombinant; tags: N-terminal GST; dsDNA, one strand shown. The method in brief:
as §1

In another assay the target is T9, SPDEF (Homo sapiens, UniProt O95238 1-335).
T9 sequence: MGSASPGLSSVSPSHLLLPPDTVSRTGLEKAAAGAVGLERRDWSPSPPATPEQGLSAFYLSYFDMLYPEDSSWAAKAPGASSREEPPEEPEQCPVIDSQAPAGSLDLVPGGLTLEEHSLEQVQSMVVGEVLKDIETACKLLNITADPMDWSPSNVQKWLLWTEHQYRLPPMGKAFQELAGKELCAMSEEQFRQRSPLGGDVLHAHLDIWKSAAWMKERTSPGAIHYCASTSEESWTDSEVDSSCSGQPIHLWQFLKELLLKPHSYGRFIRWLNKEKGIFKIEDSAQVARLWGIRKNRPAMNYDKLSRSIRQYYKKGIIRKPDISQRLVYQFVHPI
The settings on record: protein: recombinant; tags: N-terminal GST; dsDNA, one strand shown. The method in brief:
as §1

In a further assay the target is T10, ETV7 (Homo sapiens, UniProt Q9Y603 1-341).
T10 sequence: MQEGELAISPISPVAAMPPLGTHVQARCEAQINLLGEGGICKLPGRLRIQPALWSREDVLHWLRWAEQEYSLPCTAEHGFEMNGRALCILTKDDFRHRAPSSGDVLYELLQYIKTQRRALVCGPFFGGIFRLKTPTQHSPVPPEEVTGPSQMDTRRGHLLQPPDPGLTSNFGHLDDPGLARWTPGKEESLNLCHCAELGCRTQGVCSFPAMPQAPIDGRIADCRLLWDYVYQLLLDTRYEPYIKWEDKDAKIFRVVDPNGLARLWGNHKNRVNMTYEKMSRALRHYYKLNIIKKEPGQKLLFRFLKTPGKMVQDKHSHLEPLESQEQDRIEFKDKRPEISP
The settings on record: protein: recombinant; tags: N-terminal GST; dsDNA, one strand shown. The method in brief:
as §1

The next assay has as its target T11, ELF5 (Homo sapiens, UniProt Q9UKW6-2 1-255).
T11 sequence: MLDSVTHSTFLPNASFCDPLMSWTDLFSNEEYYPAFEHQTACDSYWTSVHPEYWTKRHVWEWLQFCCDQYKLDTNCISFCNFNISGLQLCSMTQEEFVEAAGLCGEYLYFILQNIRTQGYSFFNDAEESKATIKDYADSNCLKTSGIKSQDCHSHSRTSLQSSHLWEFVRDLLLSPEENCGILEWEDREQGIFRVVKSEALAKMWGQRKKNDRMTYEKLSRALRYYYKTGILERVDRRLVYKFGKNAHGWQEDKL
The settings on record: protein: recombinant; tags: N-terminal GST; dsDNA, one strand shown. The method, boiled down:
as §1

The next assay concerns the target T12, ETV3 (Homo sapiens, UniProt P41162-2 1-143).
T12 sequence: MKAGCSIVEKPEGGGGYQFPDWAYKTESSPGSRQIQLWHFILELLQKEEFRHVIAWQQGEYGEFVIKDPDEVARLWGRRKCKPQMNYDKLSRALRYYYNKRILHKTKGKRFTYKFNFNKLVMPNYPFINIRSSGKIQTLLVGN
The settings on record: protein: recombinant; tags: N-terminal GST; dsDNA, one strand shown. The method, boiled down:
as §1

The target of another assay is ETV6 (Homo sapiens, UniProt P41212 1-452). The settings on record: protein: recombinant; tags: N-terminal GST; dsDNA, one strand shown. The method, boiled down:
as §1

Sequence of ETV1 (P50549 whole entry): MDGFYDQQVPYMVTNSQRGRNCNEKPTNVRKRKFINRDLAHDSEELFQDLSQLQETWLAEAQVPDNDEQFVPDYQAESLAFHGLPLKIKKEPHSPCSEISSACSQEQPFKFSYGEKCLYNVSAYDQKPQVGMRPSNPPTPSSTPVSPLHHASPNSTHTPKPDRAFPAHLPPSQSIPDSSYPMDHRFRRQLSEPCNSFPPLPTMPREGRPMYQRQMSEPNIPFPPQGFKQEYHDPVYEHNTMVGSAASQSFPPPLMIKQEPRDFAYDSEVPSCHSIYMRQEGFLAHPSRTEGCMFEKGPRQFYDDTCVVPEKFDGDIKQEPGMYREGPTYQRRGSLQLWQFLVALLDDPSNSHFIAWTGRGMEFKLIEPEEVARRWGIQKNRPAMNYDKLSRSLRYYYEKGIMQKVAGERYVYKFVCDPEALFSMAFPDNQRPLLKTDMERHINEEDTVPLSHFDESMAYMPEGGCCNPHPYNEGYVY
Sequence of ELF4 (Q99607 whole entry): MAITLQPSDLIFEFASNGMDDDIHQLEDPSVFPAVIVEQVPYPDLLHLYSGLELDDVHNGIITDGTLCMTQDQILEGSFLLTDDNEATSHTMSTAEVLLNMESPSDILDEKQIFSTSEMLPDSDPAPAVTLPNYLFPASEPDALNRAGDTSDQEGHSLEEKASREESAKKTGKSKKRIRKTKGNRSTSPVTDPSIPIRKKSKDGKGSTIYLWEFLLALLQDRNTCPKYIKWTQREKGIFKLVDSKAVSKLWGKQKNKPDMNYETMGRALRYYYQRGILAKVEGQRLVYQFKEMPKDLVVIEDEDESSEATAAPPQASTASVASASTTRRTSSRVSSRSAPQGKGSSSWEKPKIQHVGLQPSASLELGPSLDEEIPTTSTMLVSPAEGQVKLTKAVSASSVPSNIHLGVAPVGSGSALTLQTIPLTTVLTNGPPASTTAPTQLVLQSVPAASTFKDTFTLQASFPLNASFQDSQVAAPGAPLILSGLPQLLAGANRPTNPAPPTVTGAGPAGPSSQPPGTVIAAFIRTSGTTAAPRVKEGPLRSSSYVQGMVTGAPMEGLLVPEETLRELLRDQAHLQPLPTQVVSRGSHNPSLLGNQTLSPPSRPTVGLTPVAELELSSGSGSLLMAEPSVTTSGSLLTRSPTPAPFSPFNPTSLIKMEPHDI
Sequence of CRX (O43186 whole entry): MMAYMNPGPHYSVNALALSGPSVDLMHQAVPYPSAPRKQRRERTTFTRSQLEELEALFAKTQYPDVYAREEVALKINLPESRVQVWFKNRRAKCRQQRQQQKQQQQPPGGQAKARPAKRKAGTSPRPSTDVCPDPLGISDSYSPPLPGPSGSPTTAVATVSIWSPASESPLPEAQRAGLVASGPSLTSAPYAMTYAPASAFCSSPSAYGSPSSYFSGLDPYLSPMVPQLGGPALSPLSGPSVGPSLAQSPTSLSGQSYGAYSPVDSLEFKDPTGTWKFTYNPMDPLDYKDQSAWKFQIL
Sequence of ETV5 (P41161 whole entry): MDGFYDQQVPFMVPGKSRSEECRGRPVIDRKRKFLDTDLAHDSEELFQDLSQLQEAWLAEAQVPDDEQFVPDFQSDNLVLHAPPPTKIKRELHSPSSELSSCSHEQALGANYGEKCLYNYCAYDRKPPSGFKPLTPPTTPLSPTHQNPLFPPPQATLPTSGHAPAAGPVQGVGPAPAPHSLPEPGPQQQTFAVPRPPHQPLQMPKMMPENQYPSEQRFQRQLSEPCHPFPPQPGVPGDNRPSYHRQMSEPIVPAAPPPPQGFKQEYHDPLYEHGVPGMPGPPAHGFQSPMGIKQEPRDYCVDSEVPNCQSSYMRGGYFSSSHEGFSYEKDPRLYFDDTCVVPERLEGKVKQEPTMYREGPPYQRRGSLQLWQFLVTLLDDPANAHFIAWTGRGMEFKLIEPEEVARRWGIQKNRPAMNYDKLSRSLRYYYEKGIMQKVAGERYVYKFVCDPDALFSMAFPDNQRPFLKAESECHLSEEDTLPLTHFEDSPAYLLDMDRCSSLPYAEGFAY
Sequence of ETV6 (P41212 whole entry): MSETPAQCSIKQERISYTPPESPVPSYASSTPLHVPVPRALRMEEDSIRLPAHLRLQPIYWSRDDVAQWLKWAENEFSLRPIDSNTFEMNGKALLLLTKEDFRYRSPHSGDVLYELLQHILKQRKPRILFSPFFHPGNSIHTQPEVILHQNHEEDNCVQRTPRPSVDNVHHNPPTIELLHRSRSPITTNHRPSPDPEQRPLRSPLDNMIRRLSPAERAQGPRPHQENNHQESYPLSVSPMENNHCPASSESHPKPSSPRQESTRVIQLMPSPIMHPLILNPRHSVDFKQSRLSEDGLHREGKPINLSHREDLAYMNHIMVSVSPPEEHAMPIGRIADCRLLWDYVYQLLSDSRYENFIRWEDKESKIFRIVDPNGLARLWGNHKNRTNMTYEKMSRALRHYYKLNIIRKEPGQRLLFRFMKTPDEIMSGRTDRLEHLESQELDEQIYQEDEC
Sequence of HSF1 (Q00613 whole entry): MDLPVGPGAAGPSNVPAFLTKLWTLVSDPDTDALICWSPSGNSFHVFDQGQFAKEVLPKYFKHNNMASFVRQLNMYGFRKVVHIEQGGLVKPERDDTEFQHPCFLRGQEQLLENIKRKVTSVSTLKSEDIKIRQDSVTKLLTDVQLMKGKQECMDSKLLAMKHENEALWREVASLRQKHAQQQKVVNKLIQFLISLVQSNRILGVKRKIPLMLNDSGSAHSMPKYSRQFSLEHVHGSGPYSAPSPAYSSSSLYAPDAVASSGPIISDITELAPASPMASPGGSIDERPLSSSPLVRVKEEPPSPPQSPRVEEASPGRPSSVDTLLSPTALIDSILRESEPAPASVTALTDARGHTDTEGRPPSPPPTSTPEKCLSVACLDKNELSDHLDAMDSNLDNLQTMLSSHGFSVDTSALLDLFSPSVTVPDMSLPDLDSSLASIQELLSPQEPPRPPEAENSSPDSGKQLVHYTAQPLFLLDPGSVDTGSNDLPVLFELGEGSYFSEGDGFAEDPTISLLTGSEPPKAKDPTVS

Turning to TTTGAA, the binding signal with FEV is 1.13 fold enrichment (6-mer frequency, TF over GST control); with ETV5, 1.26 fold enrichment (6-mer frequency, TF over GST control); with HSF1, 1.24 fold enrichment (6-mer frequency, TF over GST control); in the assay with SPIC it was 1.24 fold enrichment (6-mer frequency, TF over GST control); with ELF4, 1.32 fold enrichment (6-mer frequency, TF over GST control); with ELK4, 1.34 fold enrichment (6-mer frequency, TF over GST control). Besides, the binding signal is 1.38 fold enrichment (6-mer frequency, TF over GST control) with ETV2; 1.3 fold enrichment (6-mer frequency, TF over GST control) with ELF3; 1.28 fold enrichment (6-mer frequency, TF over GST control) with CRX; 1.19 fold enrichment (6-mer frequency, TF over GST control) in the assay with ETV1; 1.11 fold enrichment (6-mer frequency, TF over GST control) with ERF; 1.19 fold enrichment (6-mer frequency, TF over GST control) with ETV3L. Besides, the binding signal in the assay with ETS2 was 1.23 fold enrichment (6-mer frequency, TF over GST control); with SPDEF, 1.15 fold enrichment (6-mer frequency, TF over GST control); with ETV7 it was 1.17 fold enrichment (6-mer frequency, TF over GST control); with ELF5, 1.1 fold enrichment (6-mer frequency, TF over GST control); with ETV3, 1.22 fold enrichment (6-mer frequency, TF over GST control); in the assay with ETV6 it was 1.23 fold enrichment (6-mer frequency, TF over GST control).
